Screening data from PubChem.
Hits are enriched below; roughly 5.9% of the tested compounds scored in any of these assays.
HSF1 inhib = HSF1 inhibitors in luciferase reporter cells, primary screen, cell-based, NIH3T3, luminescence | NIH3T3-HGL HSE-luciferase, MG132-induced, luminescence 8 h; active compounds read low | activity change, negative = inhibition, % at 7.5 µM (by protocol) | actives 0.77% (n = 300,000) | AID 2098, 2009;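 active = more than half of replicate wells show activity change below -50%, luminescence cut by over half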;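 note: luciferase reports HSF-1 transcriptional activity via heat shock element; 0% = median of DMSO wells and -100% = zero luminescence signal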
FXN GAA850 act = FXN promoter activators, primary screen, cell-based, luciferase luminescence, HEK293 lucGAA850. AID 540364, 2011. HEK293 lucGAA850 FXN promoter luciferase reporter, 24 h; percent of 10 µM SAHA response. actives 0.56% (n = 360,000). activation, % at 6 µM;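 active = activation above the average of all compounds screened plus 3 SD, cutoff fixed separately per campaign, cut at about 7.5% in these data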;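 note: 0% = DMSO wells and 100% = 10 µM SAHA wells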
HSF-1 act = HSF-1 activators, primary screen, NIH3T3-HGL cells, MG132 stress, luminescence, single point; NIH3T3-HGL HSF-1 luciferase reporter, 8 h; 100% = twice DMSO control signal; activation, % at 9 µM; actives 1.7% (n = 300,000);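 active = mean replicate activation of at least 50% with a set share of replicates each reaching 50%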;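 note: 0% = median of the neutral control wells and 100% = twice that signal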
HSP90 inh = HSP90 inhibitors, primary screen, cell lysate, luminescence | Rabbit reticulocyte lysate, luciferase refolding luminescence, 3 h | inhibition, % at 5.6 µM | actives 0.91% (n = 290,000) | AID 1789, 2009;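 active = inhibition above the screen-wide mean plus 3 SD, computed separately per campaign, cut at about 16% in these data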;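 note: 0% = DMSO wells and 100% = 60 µM geldanamycin wells; inhibitors lower the luminescence because luciferase stays unfolded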
DAX1 inh = DAX1 (NR0B1) inhibitors, primary screen, cell-based, HEK293, Gal4-DAX1, luciferase luminescence | Nuclear receptor subfamily 0 group B member 1 (Homo sapiens), P51843 | HEK293 Gal4-DAX1 luciferase reporter | inhibition, % at 6.75 µM | actives 0.99% (n = 340,000) | AID 504766, 2011;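 active = inhibition above the mean over all tested compounds plus 3 SD, cut at about 4.2% in these data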;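 note: 0% = DAX1-transfected cells with DMSO and 100% = empty-vector control cells with DMSO; inhibition shows as a rise in luminescence from relieved DAX1 repression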
Target sequence (P51843 207-470 limits assumed): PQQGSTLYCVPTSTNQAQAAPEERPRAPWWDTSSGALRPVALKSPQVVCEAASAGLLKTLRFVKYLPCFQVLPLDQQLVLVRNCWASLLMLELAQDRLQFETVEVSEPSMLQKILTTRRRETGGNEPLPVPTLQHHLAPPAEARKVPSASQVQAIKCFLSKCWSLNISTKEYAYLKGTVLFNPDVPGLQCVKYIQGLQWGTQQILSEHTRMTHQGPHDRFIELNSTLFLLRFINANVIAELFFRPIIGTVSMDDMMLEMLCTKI
AHR activator = AHR activators, primary screen, cell-based, luminescence, luciferase reporter, human. Aryl hydrocarbon receptor (Homo sapiens), P35869. AHR-responsive luciferase reporter cells. activation, % at 5 µM. actives 2.5% (n = 320,000). AID 2796, 2010; in the data active = activation above about 47%;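 note: 0% = vehicle wells and 100% = reference agonist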
Numbers without * were called inactive; x = no result given.

SMILES	HSF1 inhib	FXN GAA850 act	HSF-1 act	HSP90 inh	DAX1 inh	AHR activator
OC[C@@H](O)C(O)[C@@H](O)CO (stereo not given in full)	x	-2	x	x	x	x
CCOc1cc2[nH]c(=S)n(Cc3ccc(C)o3)c(=O)c2cc1OCC	15	-2	8	3	0	65*
NC(=O)C1CCN(CC(O)COc2ccc(-c3ccccc3)cc2)CC1 (stereo not given)	-6	0	1	2	5.6*	x
CCCCNCc1cc2ccccc2o1	-7	0	6	3	4.5*	-1
COc1cc2c(c(OC)c1OC)C(=O)C(=Cc1ccccc1)O2	x	3	x	x	0	x
Cc1cc(NC(=O)c2c(Cl)cnn2C)no1	-17	1	-4	-2	0	16
CC1CCCCC1NC(=O)c1ccc(NS(=O)(=O)c2ccc3[nH]c(=O)[nH]c3c2)cc1 (stereo not given)	2	0	1	x	-2	2
CC(=O)C1C(=O)c2c(cccc2[N+](=O)[O-])C1=Nc1ccc(S(N)(=O)=O)cc1 (stereo not given)	-91*	0	-92	-2	1	6
C(=C\c1nc(N2CCCCCC2)c2ccccc2n1)/c1ccccc1	8	7	14	-3	-1	78*
Cc1nn(-c2ccccc2Cl)c(Cl)c1/C=N/Nc1nc2ccccc2s1	-84*	-14	-86	5	-3	11
Cc1ccccc1Cn1c(=N)n(CC(O)c2ccco2)c2ccccc21 (stereo not given)	10	0	1	2	1	3
Cc1cc(NC(=O)Nc2ccc(Cl)c(Cl)c2)n(-c2ccccc2)n1	11	0	25	1	4.8*	5
CC(C)(C)c1cnnn1-c1ccc(C=O)cc1	10	1	8	-5	0	1
O=C(Nc1ccc2c(c1)OCCO2)c1cccc(Br)c1	22	2	57*	2	0	x
CCOC(=O)Cn1nnc(-c2cccc(OC)c2)n1	24	0	67*	2	1	1
C/C(N)=C(/C#N)C(=O)CSc1nc2cc(Cl)ccc2s1	37	3	76*	-4	-1	9
CN(C)CCCNc1oc(-c2ccccc2)nc1C#N	8	0	3	-1	1	1
O=C(Cc1ccccc1)c1ccccc1C(=O)N1CCCCC1	29	1	18	-1	-2	0
CC1=C(C)N(C)[C@H](c2ccccc2Br)[C@H](O)C1=O	x	0	x	x	-1	x
CC1(C)Cc2c(C#N)c(NCCO)nc(-c3ccco3)c2CO1	-52*	4	-58	1	x	1
c1ccc(Nc2ccc3c4c(cccc24)CC3)cc1	-8	0	-12	-2	1	6
N#C/C(=C\C=C\c1ccccc1[N+](=O)[O-])C(=O)NCc1ccccc1	56	2	94*	5	-1	7
Cc1ccc(S(=O)(=O)N2CCC(=O)N(CCOC(=O)Nc3ccc(C)c(C)c3)CC2)cc1	-9	1	-3	0	-1	3
Cc1cccc(NC(=O)c2cccc3c2-c2ccccc2C3=O)n1	-4	3	32	-1	-1	5
Cc1cc(OCc2cccc(S(=O)(=O)N3CCOCC3)c2)ccc1Cl	x	1	x	x	0	2
COC(=O)N/N=C\c1cc2c(cc1Br)OCO2	-7	-1	-6	4	4	43
